Activity calls are given as the source filed them.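 The calls were made as follows: active = every separate test run called active, meaning the signal drops and a potency is fitted within twice the top valid dose; inconclusive = runs disagree, poor fit, or flat partial inhibition; inactive = all runs inactive, flat, opposite direction or too weak.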

This note sets out measurements from PubChem BioAssay AID602295 (Broad Institute, 2012).

The target of this test is Mitogen-activated protein kinase 3 (Homo sapiens) (UniProt P27361). Nature of the test: inhibition of MAPK3 kinase activity – biochemical, ADP-Glo luminescence, cherry pick, set 2, selectivity assay for Dyrk1A inhibitor NFAT project, dose response (AID 602295).
Mitogen-activated protein kinase 3 (Homo sapiens), sequence (P27361 whole entry, looked up): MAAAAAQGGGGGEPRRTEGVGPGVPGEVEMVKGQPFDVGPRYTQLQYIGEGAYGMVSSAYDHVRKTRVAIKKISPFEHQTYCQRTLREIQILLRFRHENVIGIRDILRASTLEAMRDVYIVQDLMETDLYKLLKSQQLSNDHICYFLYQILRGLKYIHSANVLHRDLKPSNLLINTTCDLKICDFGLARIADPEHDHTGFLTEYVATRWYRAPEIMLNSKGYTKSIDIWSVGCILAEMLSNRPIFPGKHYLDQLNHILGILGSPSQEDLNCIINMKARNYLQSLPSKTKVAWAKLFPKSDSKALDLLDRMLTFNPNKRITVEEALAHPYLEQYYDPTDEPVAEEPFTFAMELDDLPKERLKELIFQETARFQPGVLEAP

Regarding `COc1ccc2c(c1)[nH]c1c(C)nccc12`, the compound was classed as inactive.
